Source: PubChem BioAssay (NCATS)
Results filed as inconclusive are left out. Activity calls are given as the source filed them. Calls come from the whole dose curve; as a rule, active = well fitted curve in the direction sought with a large enough effect; inconclusive = small, poorly fitted or top-dose-only effect, or another doubt; inactive = no such curve, though single readings can be large; an effect the other way counts as inactive or inconclusive.

Experiments:
[1] = molecular target: Phospholipid hydroperoxide glutathione peroxidase GPX4 (Homo sapiens) (UniProt P36969); assay: Primary qHTS Assay for Inhibitors of Recombinant Selenoprotein Glutathione Peroxidase 4 (GPX4) (AID 1845192); note: nearly all actives have a fitted effect of over 65% in size
Phospholipid hydroperoxide glutathione peroxidase GPX4 (Homo sapiens), sequence (P36969 whole entry, looked up): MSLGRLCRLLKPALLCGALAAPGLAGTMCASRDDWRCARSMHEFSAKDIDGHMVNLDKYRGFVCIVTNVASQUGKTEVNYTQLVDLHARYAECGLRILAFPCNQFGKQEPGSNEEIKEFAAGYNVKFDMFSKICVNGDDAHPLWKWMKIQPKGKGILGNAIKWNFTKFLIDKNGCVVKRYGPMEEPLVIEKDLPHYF
How it was run: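 GR-coupled readout: 100 nM GR, 1 mM GSH, 0.5 mM NADPH; NADPH fluorescence (ex 340/em 450 nm) read at t=0 and after 15 min RT. GPX4 200 nM, preincubated 30 min with compound; substrate 0.5 mM CHP.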

[2] = molecular target: Luciferin 4-monooxygenase (Photinus pyralis) (UniProt P08659); assay: Primary firefly luciferase (FLuc) qHTS assay for identification of artifact compounds. (AID 1845220); note: nearly all actives have a fitted effect of over 60% in size
How it was run: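 qHTS, 15 min compound preincubation with substrate (10 uM luciferin, 10 uM ATP) at RT, then 10 nM FLuc; 5 min; luminescence; % inhibition vs no-enzyme/DMSO controls, 4-parameter Hill fit.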

[3] = Primary fluorescence-based thiol-reactive (MSTI) qHTS assay for identification of artifact compounds. (AID 1845221); note: nearly all actives have a fitted effect of over 65% in size; note: potency is the fitted concentration of half-maximal effect
How it was run: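 qHTS titration of compound; 4 uM MSTI, PBS pH 7.4, 2% DMSO; 1 h RT, dark; fluorescence 525/598 nm; normalized to Acetyl-MSTI and MSTI; 4-parameter Hill fit.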

[4] = test system: Nanoluciferase (engineered Oplophorus gracilirostris luciferase); assay: Primary Nanoluciferase (NLuc) qHTS assay for identification of artifact compounds. (AID 1845222); note: series mostly up to about 54 µM
How it was run: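 Luminescence read-out of secreted NLuc in S16 cell conditioned medium (1:55); compounds tested with 15 min RT preincubation, then Nano-Glo substrate 1:100, 5 min. % inhibition vs no-enzyme and DMSO controls, 4-parameter Hill fit.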

[5] = Primary redox qHTS assay for identification of artifact compounds. (AID 1845223); note: potency is the fitted concentration of half-maximal effect
How it was run: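 Amplex Red (25 uM) and HRP (250 mU/mL) in HBSS, with compounds for 15 min, then 250 uM DTT for 30 min, room temperature, dark. Fluorescence 525/598 nm read; normalized to DMSO and 10 uM DA3003; Hill fit.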

Measured: Potency

CC(NC(=O)Cc1cc(F)cc(F)c1)C(=O)NC1C(=O)N(C)c2ccccc2-c2ccccc21 (centres undefined)
inactive: all assays above

O=C1C[C@]23C=CCN4CCC5c6cc7c(cc6N1[C@@]5(CC2)C43)OCO7 (some centres undefined)
not listed: [3]
inactive: all other assays above

O=C(O)CSc1cc(NS(=O)(=O)c2ccc(Br)cc2)c2ccccc2c1O
active: [3] 474 nM | [5] 5320 nM
inactive: [1] | [2]

CC[C@@H](Nc1c(Nc2cccc(C(=O)N(C)C)c2O)c(=O)c1=O)c1cc(C(C)C)co1
active: [3] 2380 nM
inactive: all other assays above

O=C(Nc1ccccc1C(=O)NC1CCCCNC1=O)c1cc2ccccc2s1 (centres undefined)
inactive: [3] | [4] | [5]

C=CC(=O)N1CCCC(n2nc(-c3ccc(Oc4ccccc4)cc3)c3c(N)ncnc32)C1 (centres undefined)
not listed: [3]
inactive: all other assays above

COc1cc(CCc2cc(NC(=O)c3ccc(N4CC(C)NC(C)C4)cc3)n[nH]2)cc(OC)c1 (centres undefined)
not listed: [4]
inactive: all other assays above

COC(=O)c1ccc2c(c1)[nH]c1ncnc(NCCCN3CCCCC3)c12
not listed: [1]
inactive: all other assays above

CO[C@H]1O[C@@H]2O[C@@]3(C)CCC4[C@H](C)CCC([C@H]1C)[C@]42OO3 (some centres undefined)
not listed: [4]
inactive: all other assays above

Cc1cc2occ(CN(C)CCN(C)Cc3cn(-c4cccc(C(F)(F)F)c4)c4ccccc34)c(=O)c2cc1C
inactive: [1] | [2] | [5]

CC(=O)Nc1nc(C)c(-c2nc(N3CCCC(O)C3)no2)s1 (centres undefined)
not listed: [1]
inactive: all other assays above
